From the supplement of paper PMC10849652
The full data set covers some 7,900 targets. This sample favours those with a hit. About 0.6% of all pairs of compound and target were hits. Values without a mark were called inactive.

Tests used:
Test in all cases: log2 fold change, soluble protein after heating vs DMSO (PISA); higher = thermal stabilisation; K562 cells, 10 uM, 30 min; active = over 0.2 and 3.5 SD of the protein, either way, in both replicates (recomputed)
[1] = compound: C1COCCN1CCN2C3=CC=CC=C3N=C2NC(=O)C4=CC(=CC=C4)[N+](=O)[O-] [IRAK-1-4 Inhibitor I]
How it was run: (§1)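 Aliquots of K562 cells (2×10^6 cells/mL) treated with 10 μM compound for 30 min were heated for 3 min over 48°C-58°C. After pooling and extraction in PBS with 0.5% NP-40 at 4°C, soluble protein from a 21,000xg, 90 min spin was quantified by TMTpro 16plex LC-MS/MS with channel sums equalised. Thermal stability is expressed against control samples, from duplicates, as a log2 fold change.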

[2] = compound: C=CC(=O)N1CCC[C@@H](n2nc(-c3ccc(Oc4ccccc4)cc3)c3c(N)ncnc32)C1 [ibrutinib]
How it was run: as §1

[3] = compound: CC(=O)c1cnc2ccc(-c3cc(Cl)c(O)c(Cl)c3)nc2c1N[C@H]1CC[C@H](CN(C)C)CC1
How it was run: as §1

[4] = compound: CC(C)(C)Cn1c(N)nc2ccc(-c3[nH]c(C(C)(C)C)nc3-c3ccc(F)cc3)nc21 [ralimetinib]
How it was run: as §1

[5] = compound: CC(C)(O)CC(=O)NCCn1ccc2ncnc(Nc3ccc(Oc4cccc(C(F)(F)F)c4)c(Cl)c3)c21
How it was run: as §1

[6] = compound: CC(C)C1=C2N=C(C=C(N2N=C1)NCC3=CC=CC=C3)NCCCCCCN
How it was run: as §1

[7] = compound: CC(C)C[C@@H](C=O)NC(=O)[C@H](CC(C)C)NC(=O)[C@H](CC(C)C)NC(=O)OCc1ccccc1
How it was run: as §1

[8] = compound: CC(C)N(C[C@H]1O[C@@H](n2cnc3c(N)ncnc32)[C@H](O)[C@@H]1O)[C@H]1C[C@@H](CCc2nc3cc(C(C)(C)C)ccc3[nH]2)C1 [pinometostat]
How it was run: as §1

[9] = compound: CC1=C(C(CC(=O)N1)C2=CC=C(C=C2)C(F)(F)F)C(=O)NC3=C(C=C4C(=C3)C=NN4)F
How it was run: as §1

[10] = compound: CC1=C(C2=C(C=C1)C(=O)C3=CC=CC=C3N2CCCN)C
How it was run: as §1

UniProt P49448, sequence (P49448 whole entry, looked up): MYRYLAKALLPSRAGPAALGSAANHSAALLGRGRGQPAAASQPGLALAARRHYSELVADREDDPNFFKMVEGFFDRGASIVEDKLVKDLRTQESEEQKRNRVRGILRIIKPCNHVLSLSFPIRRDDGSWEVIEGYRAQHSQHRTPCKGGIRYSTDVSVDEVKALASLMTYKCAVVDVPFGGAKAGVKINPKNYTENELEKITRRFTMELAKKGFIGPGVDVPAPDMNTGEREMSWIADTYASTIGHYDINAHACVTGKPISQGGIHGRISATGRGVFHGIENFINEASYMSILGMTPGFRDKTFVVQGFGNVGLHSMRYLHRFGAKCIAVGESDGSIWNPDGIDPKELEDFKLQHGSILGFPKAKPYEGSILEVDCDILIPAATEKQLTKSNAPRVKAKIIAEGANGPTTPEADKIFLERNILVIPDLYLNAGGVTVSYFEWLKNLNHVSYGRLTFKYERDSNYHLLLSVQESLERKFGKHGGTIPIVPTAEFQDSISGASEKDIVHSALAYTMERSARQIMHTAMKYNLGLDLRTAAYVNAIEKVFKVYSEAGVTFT
UniProt P00367, sequence (P00367 whole entry, looked up): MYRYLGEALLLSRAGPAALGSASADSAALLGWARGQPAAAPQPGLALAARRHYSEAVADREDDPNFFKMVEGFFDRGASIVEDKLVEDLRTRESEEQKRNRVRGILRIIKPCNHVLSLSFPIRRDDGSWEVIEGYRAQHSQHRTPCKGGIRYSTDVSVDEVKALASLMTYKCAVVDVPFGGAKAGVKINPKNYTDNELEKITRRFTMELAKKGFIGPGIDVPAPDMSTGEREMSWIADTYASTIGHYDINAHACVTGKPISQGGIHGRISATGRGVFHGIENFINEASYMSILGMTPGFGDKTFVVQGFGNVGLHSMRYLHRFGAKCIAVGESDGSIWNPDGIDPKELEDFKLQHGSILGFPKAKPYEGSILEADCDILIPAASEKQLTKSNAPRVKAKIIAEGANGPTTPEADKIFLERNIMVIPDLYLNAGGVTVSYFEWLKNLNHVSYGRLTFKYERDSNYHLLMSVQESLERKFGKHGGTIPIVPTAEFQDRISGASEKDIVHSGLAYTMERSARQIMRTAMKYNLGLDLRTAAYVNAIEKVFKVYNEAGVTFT
UniProt O94925, sequence (O94925 whole entry, looked up): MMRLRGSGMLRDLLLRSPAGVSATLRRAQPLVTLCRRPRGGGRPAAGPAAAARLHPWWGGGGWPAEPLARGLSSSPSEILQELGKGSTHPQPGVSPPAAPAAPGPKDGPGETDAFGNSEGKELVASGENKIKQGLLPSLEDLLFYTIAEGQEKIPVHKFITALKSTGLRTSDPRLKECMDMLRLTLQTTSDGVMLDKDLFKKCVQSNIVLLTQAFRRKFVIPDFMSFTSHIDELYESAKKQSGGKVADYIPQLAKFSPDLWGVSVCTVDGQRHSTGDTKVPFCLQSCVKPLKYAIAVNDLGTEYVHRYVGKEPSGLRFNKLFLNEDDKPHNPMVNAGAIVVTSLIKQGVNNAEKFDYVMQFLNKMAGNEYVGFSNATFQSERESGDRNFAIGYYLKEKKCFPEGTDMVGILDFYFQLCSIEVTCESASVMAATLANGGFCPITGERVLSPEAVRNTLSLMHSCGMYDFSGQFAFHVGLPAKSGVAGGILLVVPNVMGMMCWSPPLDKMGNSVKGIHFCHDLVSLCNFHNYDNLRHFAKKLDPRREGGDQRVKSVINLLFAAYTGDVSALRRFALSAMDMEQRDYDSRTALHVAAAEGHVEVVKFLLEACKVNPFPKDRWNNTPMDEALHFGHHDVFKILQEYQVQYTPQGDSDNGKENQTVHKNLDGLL
UniProt P50213, sequence (P50213 whole entry, looked up): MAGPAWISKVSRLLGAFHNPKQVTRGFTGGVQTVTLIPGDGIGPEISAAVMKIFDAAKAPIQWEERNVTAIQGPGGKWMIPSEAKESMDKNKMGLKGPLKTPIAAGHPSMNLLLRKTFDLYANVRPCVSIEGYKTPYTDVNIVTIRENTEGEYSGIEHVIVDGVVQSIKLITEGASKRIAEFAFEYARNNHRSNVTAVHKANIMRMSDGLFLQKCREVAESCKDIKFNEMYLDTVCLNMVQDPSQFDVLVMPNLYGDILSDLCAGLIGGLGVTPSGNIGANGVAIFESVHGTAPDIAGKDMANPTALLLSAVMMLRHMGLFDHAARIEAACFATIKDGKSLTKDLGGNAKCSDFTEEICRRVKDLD
UniProt P40939, sequence (P40939 whole entry, looked up): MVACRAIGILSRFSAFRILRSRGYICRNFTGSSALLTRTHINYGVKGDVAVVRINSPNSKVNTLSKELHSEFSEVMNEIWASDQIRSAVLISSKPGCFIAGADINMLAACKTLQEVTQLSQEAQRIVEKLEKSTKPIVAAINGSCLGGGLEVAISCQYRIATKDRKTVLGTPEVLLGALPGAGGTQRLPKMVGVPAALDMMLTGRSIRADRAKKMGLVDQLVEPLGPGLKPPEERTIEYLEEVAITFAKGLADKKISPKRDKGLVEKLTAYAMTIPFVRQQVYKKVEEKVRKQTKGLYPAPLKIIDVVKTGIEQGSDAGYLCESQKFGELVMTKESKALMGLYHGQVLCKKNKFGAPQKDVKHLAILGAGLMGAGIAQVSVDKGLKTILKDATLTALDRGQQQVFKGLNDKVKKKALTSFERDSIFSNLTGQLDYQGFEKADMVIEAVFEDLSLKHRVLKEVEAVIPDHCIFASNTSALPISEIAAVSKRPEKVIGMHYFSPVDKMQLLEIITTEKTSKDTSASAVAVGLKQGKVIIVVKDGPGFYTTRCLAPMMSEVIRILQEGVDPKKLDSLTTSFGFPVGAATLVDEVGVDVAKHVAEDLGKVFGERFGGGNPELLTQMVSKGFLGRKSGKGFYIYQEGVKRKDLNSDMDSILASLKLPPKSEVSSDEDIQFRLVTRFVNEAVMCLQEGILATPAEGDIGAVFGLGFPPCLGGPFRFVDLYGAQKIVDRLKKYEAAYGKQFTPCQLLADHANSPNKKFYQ
UniProt Q12894, sequence (Q12894 whole entry, looked up): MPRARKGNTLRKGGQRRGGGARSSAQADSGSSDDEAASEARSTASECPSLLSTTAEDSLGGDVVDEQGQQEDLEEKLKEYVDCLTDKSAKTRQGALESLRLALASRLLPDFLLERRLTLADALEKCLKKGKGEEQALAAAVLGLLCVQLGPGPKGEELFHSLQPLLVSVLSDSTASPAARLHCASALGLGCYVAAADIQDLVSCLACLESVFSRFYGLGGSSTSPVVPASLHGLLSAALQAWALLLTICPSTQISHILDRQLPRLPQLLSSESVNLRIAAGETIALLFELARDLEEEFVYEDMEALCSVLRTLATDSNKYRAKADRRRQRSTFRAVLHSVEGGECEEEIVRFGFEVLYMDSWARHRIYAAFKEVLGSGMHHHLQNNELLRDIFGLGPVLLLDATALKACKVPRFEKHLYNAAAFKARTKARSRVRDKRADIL
UniProt P55795, sequence (P55795 whole entry, looked up): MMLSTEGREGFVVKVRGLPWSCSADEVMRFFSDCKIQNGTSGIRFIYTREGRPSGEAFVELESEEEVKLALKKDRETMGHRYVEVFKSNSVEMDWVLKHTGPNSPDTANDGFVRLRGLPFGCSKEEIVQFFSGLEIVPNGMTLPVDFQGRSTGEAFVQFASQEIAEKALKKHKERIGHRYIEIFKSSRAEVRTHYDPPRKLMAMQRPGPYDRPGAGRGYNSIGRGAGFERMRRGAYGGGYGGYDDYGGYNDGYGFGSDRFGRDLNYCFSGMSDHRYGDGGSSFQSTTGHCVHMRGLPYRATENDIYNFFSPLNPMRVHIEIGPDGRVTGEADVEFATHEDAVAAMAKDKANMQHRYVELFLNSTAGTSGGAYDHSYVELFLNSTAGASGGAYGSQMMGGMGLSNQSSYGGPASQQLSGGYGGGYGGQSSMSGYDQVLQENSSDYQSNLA
UniProt P49356, sequence (P49356 whole entry, looked up): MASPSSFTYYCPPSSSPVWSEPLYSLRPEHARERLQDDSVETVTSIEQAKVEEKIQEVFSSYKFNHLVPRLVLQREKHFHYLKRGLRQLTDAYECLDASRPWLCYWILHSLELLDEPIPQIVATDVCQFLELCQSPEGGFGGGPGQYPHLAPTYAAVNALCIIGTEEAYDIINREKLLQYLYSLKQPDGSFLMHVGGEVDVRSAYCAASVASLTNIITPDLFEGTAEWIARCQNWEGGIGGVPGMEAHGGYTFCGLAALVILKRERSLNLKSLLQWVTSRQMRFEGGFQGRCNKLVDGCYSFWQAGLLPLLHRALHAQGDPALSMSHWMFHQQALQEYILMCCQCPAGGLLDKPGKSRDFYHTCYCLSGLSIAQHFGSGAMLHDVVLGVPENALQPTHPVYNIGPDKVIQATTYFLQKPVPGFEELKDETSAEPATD
UniProt P16278, sequence (P16278 whole entry, looked up): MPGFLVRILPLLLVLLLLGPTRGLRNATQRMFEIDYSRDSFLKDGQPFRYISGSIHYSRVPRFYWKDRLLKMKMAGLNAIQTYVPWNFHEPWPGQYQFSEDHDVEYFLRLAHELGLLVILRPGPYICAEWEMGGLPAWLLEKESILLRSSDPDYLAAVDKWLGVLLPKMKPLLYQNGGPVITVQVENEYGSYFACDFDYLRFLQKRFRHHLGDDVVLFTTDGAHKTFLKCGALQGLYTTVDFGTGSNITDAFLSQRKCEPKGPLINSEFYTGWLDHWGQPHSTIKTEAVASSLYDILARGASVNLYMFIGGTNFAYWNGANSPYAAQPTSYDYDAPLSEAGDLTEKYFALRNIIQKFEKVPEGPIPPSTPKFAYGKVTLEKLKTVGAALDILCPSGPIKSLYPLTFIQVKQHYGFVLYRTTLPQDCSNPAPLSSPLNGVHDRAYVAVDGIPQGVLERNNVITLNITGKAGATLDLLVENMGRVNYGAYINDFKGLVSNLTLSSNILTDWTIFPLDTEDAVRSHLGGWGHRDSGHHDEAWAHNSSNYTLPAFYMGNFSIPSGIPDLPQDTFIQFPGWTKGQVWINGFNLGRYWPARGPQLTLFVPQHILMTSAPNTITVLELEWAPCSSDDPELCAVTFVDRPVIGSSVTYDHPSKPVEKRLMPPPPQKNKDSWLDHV

Target	log2 fold change [1]	log2 fold change [2]	log2 fold change [3]	log2 fold change [4]	log2 fold change [5]	log2 fold change [6]	log2 fold change [7]	log2 fold change [8]	log2 fold change [9]	log2 fold change [10]
IDH3A (UniProt P50213)	0.033	0.021	-0.008	-0.085	-0.044	0.034	0	-0.029	0.008	0.015
GLUD2 (UniProt P49448)	0.025	0.045	0.113	0	0.098	-0.041	0.014	-0.013	-0.098	0.127
FEN1 (UniProt P39748)	-0.071	-0.016	-0.116	-0.008	-0.368	-0.393	0.039	-0.03	-0.067	-0.016
GLB1 (UniProt P16278)	0.041	0.033	-0.005	-0.009	0.048	-0.282 (active)	0.062	0.021	0.014	-0.015
GGT7 (UniProt Q9UJ14)	0.04	0.038	0.02	-0.046	0.015	0.095	0.001	-0.005	-0.015	-0.031
GLUD1 (UniProt P00367)	0.02	0.04	0.068	0.023	-0.038	-0.049	0.012	0.023	-0.076	0.125
GABARAPL1 isoform 2 (UniProt Q9H0R8)	0.031	-0.057	-0.065	-0.003	-0.024	-0.369 (active)	0.092	-0.044	-0.047	0.023
FOXK1 (UniProt P85037)	0.046	0.121	-1.03 (active)	-0.027	0.015	0.111	0.052	-0.002	-0.05	0.154
FBXO6 (UniProt Q9NRD1)	-0.015	0.015	-0.068	0.004	-0.127	0.437 (active)	-0.046	-0.021	-0.043	0.068
HADHA (UniProt P40939)	-0.001	0.175	-0.358	0.058	-0.132	0.43	-0.116	-0.064	-0.125	0.054
IFRD2 isoform 2 (UniProt Q12894)	0.141	0.063	0.369	-0.045	0.013	0.07	0.019	0.144	-0.116	-1.69 (active)
FLNA (UniProt P21333)	-0.046	-0.111	0.031	0.035	-0.086	-0.112	0.049	0.081	-0.017	-0.027
HSPA8 (UniProt P11142)	0.032	-0.015	0.014	-0.004	0.029	0.037	-0.013	-0.023	-0.009	-0.016
FBL (UniProt P22087)	-0.094	0.048	-0.03	0.17	0.146	0.199	0.184	0.319	-0.031	0.206
HMOX2 (UniProt P30519)	-0.061	-0.035	-0.092	0.081	0.031	0.08	0.028	0	-0.016	0.012
GSTT1 (UniProt P30711)	-0.054	0.007	0.009	-0.079	-0.079	0.076	-0.005	-0.124	0.139	0.157
IFI30 (UniProt P13284)	0.157	0.049	0.088	-0.05	0.063	0.087	-0.012	0.019	-0.008	-0.099
GALK1 isoform 2 (UniProt P51570)	0.046	0.024	0.018	0.081	-0.081	-0.004	-0.121	0.041	0.023	-0.018
HPCAL1 (UniProt P37235)	0.02	-0.015	0.028	-0.117	-0.018	-0.081	-0.015	-0.003	0.001	-0.041
GLS (UniProt O94925)	0.051	-0.096	0.002	-0.071	-0.14	0.004	0.032	-0.037	0.008	0.002
HHEX (UniProt Q03014)	0.045	0.059	0.005	-0.059	-0.064	-0.113	0.189	-0.075	0.086	-0.074
HNRNPH2 (UniProt P55795)	-0.081	-0.024	-0.134	0.137	-0.067	-0.345 (active)	0.124	0	0.193	-0.104
HIKESHI (UniProt Q53FT3)	0.013	-0.041	0.023	-0.305 (active)	-0.045	-0.007	-0.194	0.062	-0.043	0.061
FNTB (UniProt P49356)	0.017	0.309	-0.028	-0.016	-0.025	0.074	-0.033	-0.003	-0.146	-0.087
HDAC1 (UniProt Q13547)	-0.033	-0.052	0.056	0.02	-0.021	-0.009	-0.067	0.03	0.003	0.023
HDAC6 (UniProt Q9UBN7)	-0.086	0.314	-0.03	0.034	-0.023	0.069	-0.025	0.009	-0.046	0.021
FARS2 (UniProt O95363)	0	-0.038	-0.05	-0.004	-0.028	-0.182	-0.001	0.002	-0.003	-0.018
